Test results from PubChem BioAssay AID1159506 (National Center for Advancing Translational Sciences (NCATS), 2015).
In all, about 59,000 sequences were measured (the read-out: median about -0.00055, lowest 2% from about -2 on). Only a selection was taken, and the lowest values are over-represented in it overall.

Assay: Identification of proteins required for the processing of the EWS-FLI1 nascent transcript;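 also: robust z of luciferase light less the median z of siRNAs with the same seed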
Conditions: TC32 Ewing sarcoma NR0B1-luc vs CMV-luc (EWS-FLI1 target promoter against control promoter), 48 h; screened at 20 nM (by protocol)
How it was run: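 TC32 Ewing sarcoma cells carrying NR0B1-promoter or CMV-promoter luciferase reporters were reverse-transfected with single siRNAs at 20 nM, three per gene genome-wide. Luminescence was read after 48 h and normalized to non-targeting controls.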

Sequence	seed-corrected z-score
AGCAUCUUGACAUUCAUCU against MYL4	-0.225
UUUGUCCUUAGUAAUGAAU against HOXA13	-0.568
AGAGUUAAUUGGUAUGUCC against GIGYF1	0.0611
AAAGGCCCAACAUCUGACU against ZDHHC8P1	0.314
UAAUCGAAAAACUUCAAUG against CLN5	-0.147
AUAAAUGAUACGGGUGCUC against TPI1	-0.201
UUGAGUAUUCCGCUCGGGC against EDAR	-0.0352
UUCGAAGCAUCUUUUGGGC against RPL7P9	-2.28
UAAGCAUCUCACAAAAUCG against MITD1	-0.778
AUAUGGUCAAAUGAGUUAG against KIF3B	1.67
UCAUAUGGAACUCUAAAGC against PIK3CG	0.358
AAUCUAACAAAUGAAGGUG against EIF2A	0.719
UAUUCUUAUCUGUAAUCCC against LOC646736	-0.205
AAUGGAUUCAGUUACUUGC against TACSTD2	-0.0397
UUACAGGUAGCGGCAAGCA against SP8	0.823
UUCUUAUCAGCAGCUAGUC against CKAP5	-2.74
UGCUGGUUCAACUCAUCGC against DLGAP3	-2.34
ACAGUACAUAGUAGGGUGG against PRR34	-2.82
AUCUUCAAUACUUGAAUCU against LINC00467	-0.368
UCUGUCGAUAGUCUUCUCG against STIP1	0.345
UAAUUUCAAGCCGAUCUUC against EIF3H	-1.14
UCGAUAUCAACUUUUGCCG against CEP192	-0.779
ACCGUGUUCAGAUAGCCUG against RACK1	-1.01

Sequence	seed-corrected z-score
AAUGGUAAACUUGAUUUCA against TP53I11	0.091
UUGGACAAAAGAUAAGAGC against SNRNP40	-0.258
UCUGGUUCUUUGUAAAGGC against S100A11P1	-2.25
UUCUCUUCAACCCACUUGG against JAKMIP1	-2.7
UAUCGCUCCUGACUAUUGC against PPP1R10	-0.157
UUCCAGCCCAUGAGAACCC against DKK2	0.436
UAUGUGCACACGGUCUUGA against NRN1	-1.7
UAUUAGACAGAACUCUUGG against TNRC6C	-14.8
UCACGAAGGAGUCUAUUCC against PRTN3	-3.15
UUGGUGUCCGGAGAGGUGU against IRF3	-0.0987
UUUGCGAUGUUCCUCUUCC against GOLIM4	0.684
ACCUCCAAAAUUUCACUGC against ZSCAN10	0.616
UUCUCCGUUUCUGUUAUGC against SYCP2L	0.199
UUCGCAUUUGUAUUCGACC against GNB4	0.0257
UGAGAGUUGAGCCUUAUCA against OR8B8	-2.36
UCUGUGGUGAUGAACACUC against OR5J2	-1.13
UGCGCGAUGAUGAGUACCG against ABCB9	0.705
AAGUCUUCAAGAUCUAUUC against FGL2	0.334
ACAUCUGUCAGGGUCAUCG against NOD1	-0.0205
UCUCCUGUAACAGACUCUG against ERICH1	0.83
UCUUUGACAAGGACCCUUC against G2E3	1.23
UCACUUACAAAGCUCAGAG against LUZP1	-1.94
AUAGAUCUUUAUAUAAGCC against ATL1	-0.744

Sequence	seed-corrected z-score
UUCUCUAGGAUGGAAAACC against LOC728752	0.253
AAGUUGCUCAGAAACUUGG against WNT9B	-3.07
UUUAGGUACAGAAUCCCUG against HDHD3	0.511
UACCCAAUAAAGGUCUACC against LMO2	0.642
UUAUGUAUCAUUGGAACCA against LOC388780	0.0558
UAUGGAACUGUAUAUAGGA against EVA1C	0.1
AUGACUUUAGGUCGCAUCG against FBXL12	-13.4
AUAGGGAACAGGAUAGCCC against C1orf74	1.41
UCACUAUCAAGUCUGGUAC against CSMD3	0.55
UUUGAGGCCGUUGAGGGUG against ELAVL3	-0.487
UGUCGUUUUUGUAUCCUUG against CAGE1	-1.32
UUUGUUGACUGCUUGACUG against METAP1D	0.33
UUCACGUUCAUUGCAGUCU against RAB5C	-1.4
UGAAAAGCGCUGCUUAACC against PRSS45	0.905
UAUACAAUGAGGCAGCUGA against ISCA1P1	0.235
UAUAAAUCAACGGAUUCAG against OR5I1	0.416
AAUCCCAAAACCUUCUCGC against TPRG1L	-2.07
UAGGGUUUGCCUUCGUGCU against CRIP1	-3.24
UUCAAUGCAAGCAAGCUUG against OR4L1	0.45
AAUGAGAAUAAAGUCUACC against OR51A4	-2.31
AAUCUUUGGAGUACGCUGG against B2M	-0.0765
UAUUGUUCCGUCAUGCACU against PTGDS	0.165
UGUAAAUUUGCACCGAUGG against RPTOR	-12.1

Sequence	seed-corrected z-score
UACCAUAUUAUACACUUGC against STARD6	-0.0986
UUAACUGCAUCCCUAAUCC against AVEN	-1.22
AAAGGUCCCAGAGUACAUG against SLC25A20	0.174
UCCCGGAAAGCCUUCAUGG against INF2	-0.589
AAAGAUAUCAGUGACGAAG against HIST1H2BA	-0.152
UUAGCUGCCUGGAUAAGCG against CTNNA2	-0.541
UUCUGAUUCUGCUUGUUGG against MPRIP	-2.12
AAAGCUAUUAUCAUGUAGG against SLC35B3	0.789
UCAGUUUGGAAUGAGGAGG against LOC345051	-0.469
UCCACUUAAACACUCCUCC against DCLRE1C	-2.25
AGACGAUCAAGCUCUGGUG against CYB5R4	-0.548
UGGUUUAUCAGUUUCAAUG against ARCN1	-4.37
UGCAUGAAUAGAGUCGGCG against RAB22A	-0.347
UUUACCACAGGUUUCUUCC against HIRIP3	-0.591
ACAGCUAUCACUGCAUGCC against OR14J1	-3.81
ACAACUAUGAUUUUAAGGC against ACSL1	0.252
UAGAAUGUCAGUUGGUUCC against MID1IP1	0.366
UCCUUAAUUUGAUAUUUGC against MAGEA8	-0.105
UCUCCAACCAAUUGCCUCC against LOC200726	-0.147
UGCUGUAAAGUUUUAGUCC against SLC35A5	-0.426
UCCGUUUCCAUAAUUACAG against SCUBE1	-0.917
UAGCCUAUCAAUGAAACCU against ZNF222	0.694
UGUACAAUGAGGAAGCUUC against LOC728903	-0.125

Sequence	seed-corrected z-score
UCCAAGAUGAUUCCUCUCC against ZNF557	-0.0489
UGUUCUCCUGCAGUUAUCC against WFDC3	-0.0122
UAGGAUUACAGCAAUCAUC against 11-Mar	0.0159
UUCUUUACAUGCUGCAUUC against GALNT11	0.394
UUAUCGUCAUGGUAAACAC against GXYLT1	0.378
UGAACUCCUCUGCAUAUUC against HLA-F	0.183
UAGUGGAUAUAUCUCGGCC against YLPM1	0.196
UAGCUUCUCACAGACUUUC against KCTD8	-2.45
AAAGGGACACUGAUUCAGU against TRAM1	-2.59
AACAUCUCCAAUGAUAGGG against NR0B2	-2.16
UUUGUAGAGAAGUUUCACC against ZNF517	0.211
AAACUGACAAGUAGACUGG against ANKRD27	-0.601
UUGUGAACUGAUUACACUG against CCDC66	0.423
AGAAGCAUCAUGGAGGUAG against COX14	-1.26
UUUGGGUCCUCGAUCACCC against COL8A1	-1.06
UUUUCGCUACUUGAGUUGC against SLC35F5	-1.12
AUAGCUGCAGGAUCUAAGC against POLR3A	-3.95
UCUGGAUGGAGGUUUGUUC against SLC38A10	1.34
AACUGUCAAUGGUUGAAGC against FCGR2A	-0.901
UCAACUUCCAUGAUUUUCC against IGF2BP2	-0.332
AAGCUUCUCAUUAAUGCCC against CYB561A3	-1.26
UUGUUACUAAGAUCAACAG against PIWIL4	-0.273
UAGACUAACAUUGACUUAG against LOC150519	0.00864

Sequence	seed-corrected z-score
AUCUUUAGAACAUCGGUGG against SLC25A14	-0.984
AUGCUUAUAAUGACCACCA against SLC51B	-2.22
UUUCGUCAACAGUUCAAUC against USP34	-0.287
AUGUGGAUCAGAAGUAUCA against OR2T10	0.476
UUAUCUCCAGCUAUGCUGU against LOC440292	1.49
UGCUCUAUCUCUGUCAGGG against RORC	0.626
AUCUGUACAAAUCUCUUUG against ZNF140	-0.593
UUUGUUGUAGUCACAUUCC against S100A3	-1.11
UUCUGCUUCUGUAUUAUCC against SAP30BP	-2.11
UUCCGAAAUGAAAAGGAUC against GMPR2	0.18
AUAUGUAUCAGAACUGGGA against SAE1	-0.67
UACAGUUCAUCAAUCGUCA against APOA1BP	0.829
UCAUUGUUCAAGGUCAUUC against ABTB2	0.182
UCACUGUGCAUUUCUCCAC against GUCD1	0.93
UCUAAUUCCAGGUAAAUUU against GOLT1B	0.519
UUCCAGCACAUAUCGACUC against TMEM8B	-2.4
UCCUUGGACAUCAAGAGCC against C16orf91	-0.516
UACCUUUUAUCCUGGGUUG against LOC285423	-2.09
